Only a selection was taken, and the strongest signals are over-represented in it overall.
What was measured:
Test in all cases: glycan array binding signal (z-score within array); higher = stronger binding
Settings in all cases: glycan notation: IUPAC condensed, linker removed
[1] = molecular target: Fuc(a1-2)[Gal(a1-3)]Gal(b1-4)GlcNAc(b1-3)GalNAc
Summary of the method: (§1)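 The Consortium for Functional Glycomics database supplied 3228 glycan arrays, of which those lacking an available protein sequence were dropped. The binding signal, a within-array Z-score, was averaged across arrays of the same protein sequence and across linkers. Negative scores can be read as non-binding.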

[2] = molecular target: Gal(a1-3)Gal(b1-3)GlcNAc(b1-3)GalNAc
Summary of the method: as §1

Gal(a1-4)Gal(b1-4)Glc = molecular target: Gal(a1-4)Gal(b1-4)Glc
Summary of the method: as §1

Gal(a1-6)Glc = molecular target: Gal(a1-6)Glc
Summary of the method: as §1

[3] = molecular target: Gal(b1-3)GlcNAc(a1-6)Gal(b1-4)GlcNAc
Summary of the method: as §1

[4] = molecular target: Gal(b1-3)GlcNAc(b1-2)Man(a1-3)[Gal(b1-3)GlcNAc(b1-2)Man(a1-6)]Man(b1-4)GlcNAc(b1-4)GlcNAc
Summary of the method: as §1

[5] = molecular target: Gal(b1-3)GlcNAc(b1-3)GalNAc
Summary of the method: as §1

[6] = molecular target: Gal(b1-3)[Fuc(a1-4)]GlcNAc(b1-3)Gal(b1-4)[Fuc(a1-3)]GlcNAc
Summary of the method: as §1

[7] = molecular target: Gal(b1-3)[GlcNAc(b1-6)]GalNAc
Summary of the method: as §1

[8] = molecular target: Gal(b1-4)GlcNAc(b1-2)Man(a1-3)Man(b1-4)GlcNAc(b1-4)GlcNAc
Summary of the method: as §1

[9] = molecular target: Gal(b1-4)GlcNAc(b1-2)Man(a1-3)[Gal(b1-4)GlcNAc(b1-2)Man(a1-6)]Man(b1-4)GlcNAc(b1-4)GlcNAc
Summary of the method: as §1

[10] = molecular target: Gal(b1-4)GlcNAc(b1-2)Man(a1-3)[Gal(b1-4)GlcNAc(b1-2)Man(a1-6)]Man(b1-4)GlcNAc(b1-4)[Fuc(a1-6)]GlcNAc
Summary of the method: as §1

[11] = molecular target: Gal(b1-4)GlcNAc(b1-2)Man(a1-3)[Gal(b1-4)GlcNAc(b1-2)][GlcNAc(b1-4)]Man(b1-4)GlcNAc(b1-4)GlcNAc
Summary of the method: as §1

[12] = molecular target: Gal(b1-4)GlcNAc(b1-2)Man(a1-3)[GlcNAc(b1-2)Man(a1-6)]Man(b1-4)GlcNAc(b1-4)GlcNAc
Summary of the method: as §1

[13] = molecular target: Gal(b1-4)GlcNAc(b1-2)Man(a1-3)[Man(a1-6)]Man(b1-4)GlcNAc(b1-4)GlcNAc
Summary of the method: as §1

Gal3S6S(b1-4)GlcNAc6S = molecular target: Gal3S6S(b1-4)GlcNAc6S
Summary of the method: as §1

Gal6S(b1-4)GlcNAc = molecular target: Gal6S(b1-4)GlcNAc
Summary of the method: as §1

GalNAc(b1-6)GalNAc = molecular target: GalNAc(b1-6)GalNAc
Summary of the method: as §1

Glc(a1-6)Glc(a1-6)Glc = molecular target: Glc(a1-6)Glc(a1-6)Glc
Summary of the method: as §1

GlcA(b1-3)Gal = molecular target: GlcA(b1-3)Gal
Summary of the method: as §1

GlcNAc(b1-3)Gal = molecular target: GlcNAc(b1-3)Gal
Summary of the method: as §1

GlcNAc(b1-4)GlcNAc = molecular target: GlcNAc(b1-4)GlcNAc
Summary of the method: as §1

[14] = molecular target: GlcNAc6S(b1-3)Gal(b1-4)GlcNAc
Summary of the method: as §1

[15] = molecular target: Man(a1-2)Man(a1-2)Man(a1-6)[Man(a1-3)]Man
Summary of the method: as §1

[16] = molecular target: Man(a1-2)Man(a1-3)[Man(a1-2)Man(a1-6)]Man(a1-6)[Man(a1-2)Man(a1-2)Man(a1-3)]Man
Summary of the method: as §1

Man(b1-4)GlcNAc = molecular target: Man(b1-4)GlcNAc
Summary of the method: as §1

Neu5Ac(a2-3)GalNAc = molecular target: Neu5Ac(a2-3)GalNAc
Summary of the method: as §1

[17] = molecular target: Neu5Ac(a2-6)Gal(b1-4)GlcNAc(b1-2)Man(a1-3)[Man(a1-6)]Man(b1-4)GlcNAc(b1-4)GlcNAc
Summary of the method: as §1

[18] = molecular target: Neu5Ac(a2-6)Gal(b1-4)GlcNAc(b1-2)Man(a1-6)[Gal(b1-4)GlcNAc(b1-2)Man(a1-3)]Man(b1-4)GlcNAc(b1-4)GlcNAc
Summary of the method: as §1

[19] = molecular target: Neu5Ac(a2-6)Gal(b1-4)GlcNAc(b1-2)Man(a1-6)[GlcNAc(b1-2)Man(a1-3)]Man(b1-4)GlcNAc(b1-4)GlcNAc
Summary of the method: as §1

B1: ASAL (Allium sativum), P83886 (protein)
chain: MGRTTSSPKAMMRIATVAAILTILASTCMARNVLTNGEGLYAGQSLDVEQYKFIMQDDCNLVLYEYSTPIWASNTGVTGKNGCRAVMQRDGNFVVYDVNGRPVWASNSVRGNGNYILVLQKDRNVVIYGSDIWSTGTYRRSVGGAVVMAMNGTVDGGSVIGPVVVNQNVTAAIRKVGTGAA
glycan array binding signal (z-score) [1]: -0.201 | glycan array binding signal (z-score) [2]: -0.206 | glycan array binding signal (z-score) (Gal(a1-4)Gal(b1-4)Glc): -0.282 | glycan array binding signal (z-score) (Gal(a1-6)Glc): -0.285 | glycan array binding signal (z-score) [3]: -0.252 | glycan array binding signal (z-score) [4]: -0.113 | glycan array binding signal (z-score) [5]: -0.178 | glycan array binding signal (z-score) [6]: -0.218 | glycan array binding signal (z-score) [7]: -0.267 | glycan array binding signal (z-score) [8]: 6.55 | glycan array binding signal (z-score) [9]: 5.54 | glycan array binding signal (z-score) [10]: 7.04 | glycan array binding signal (z-score) [11]: -0.228 | glycan array binding signal (z-score) [12]: 5.91 | glycan array binding signal (z-score) [13]: 7.21 | glycan array binding signal (z-score) (Gal3S6S(b1-4)GlcNAc6S): -0.238 | glycan array binding signal (z-score) (Gal6S(b1-4)GlcNAc): -0.193 | glycan array binding signal (z-score) (GalNAc(b1-6)GalNAc): -0.24 | glycan array binding signal (z-score) (Glc(a1-6)Glc(a1-6)Glc): -0.234 | glycan array binding signal (z-score) (GlcA(b1-3)Gal): 5.39 | glycan array binding signal (z-score) (GlcNAc(b1-3)Gal): -0.3 | glycan array binding signal (z-score) (GlcNAc(b1-4)GlcNAc): -0.252 | glycan array binding signal (z-score) [14]: -0.065 | glycan array binding signal (z-score) [15]: 2.53 | glycan array binding signal (z-score) [16]: 4.09 | glycan array binding signal (z-score) (Man(b1-4)GlcNAc): -0.236 | glycan array binding signal (z-score) (Neu5Ac(a2-3)GalNAc): -0.276 | glycan array binding signal (z-score) [17]: 0.085 | glycan array binding signal (z-score) [18]: 4.59 | glycan array binding signal (z-score) [19]: 5.01

Source: the supplement of paper PMC8728848
